Test [1] can be described thus: qHTS to identify inhibitors of the type 1 interferon - major histocompatibility complex class I in skeletal muscle: primary screen against the NCATS Mechanism Interrogation Plate v5.0 (MIPE) Libary (AID 1347411). Further: nearly all actives have a fitted effect of over 65% in size. Further: potency means the concentration at half of the fitted maximal effect. To be noted: iHSKM cells + IFN-b, HiBiT-tagged MHC-I luminescence, 24 h; series mostly up to 45.8 µM. The essentials: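 Cells were genome-edited human myoblasts carrying a HiBit tag on endogenous HLA-B. They were treated with IFN-beta (4.0 ng/ml) and titrated compounds (top 46 uM) for 24 hrs before lytic HiBiT detection.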
A general note: In qHTS, concentration-response curves come from the screen itself.

For test [2], the target named is Calcium and integrin-binding protein 1 (Homo sapiens) (UniProt Q99828). Description: Primary qHTS for Identification of Calcium Integrin Binding Protein 1 (CIB1) Competitor (AID 1508620).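 Further: GST tagged CIB1 binding a fluorescein labelled alphaIIb integrin peptide tracer; top concentration of the series differs between compounds.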 The note with it: CIB1-GST / FITC-alphaIIb peptide fluorescence polarization; series mostly up to 114 µM. The essentials: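 CIB1-GST (1 uM final) and compound incubated 15 min at room temperature before adding FITC-alphaIIb peptide tracer (100 nM final). Competition for binding read by fluorescence polarization (ex 480, em 540) after another 15 min at room temperature.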
Chain of Calcium and integrin-binding protein 1 (Homo sapiens) (Q99828 whole entry, looked up): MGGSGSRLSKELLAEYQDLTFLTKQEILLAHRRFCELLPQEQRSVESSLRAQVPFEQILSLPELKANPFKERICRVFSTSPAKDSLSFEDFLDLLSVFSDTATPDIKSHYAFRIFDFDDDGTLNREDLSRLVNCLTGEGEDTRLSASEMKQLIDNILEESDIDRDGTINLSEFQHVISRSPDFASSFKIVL

Test [3] can be described thus: qHTS for Antimalaria activity screened against the NCATS CANVASS Library (AID 1347380). Further: potency means the concentration at half of the fitted maximal effect; nearly all actives have a fitted effect of over 40% in size. The note with it: P. falciparum Dd2 growth, SYBR Green fluorescence, 72 h. The gist of the method: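 Growth inhibition of asexual erythrocytic P. falciparum Dd2 was quantified by SYBR Green DNA staining. Cultures grew 72 h with compound (11-point series) in hypoxic gas at 37C; lysis and staining lasted 18 h.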

Test [4] in a line: Inflammasome Signaling qHTS Counterscreen: IL-1-beta AlphaLISA counterscreen against the NCATS CANVASS Library (AID 1347381).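 Further: cell-free check with purified IL-1β in medium and no THP-1 cells.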 To be noted: Purified IL-1beta AlphaLISA signal interference counterscreen; series mostly up to 57.5 µM. The gist of the method: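 To flag interference with the AlphaLISA read-out, a known amount of purified IL-1-beta (4 pg) replaced cell supernatant. Detection used anti-IL-1-beta acceptor beads, biotinylated antibody and streptavidin donor beads at room temperature.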

A short description of test [5]: qHTS for Activators of p53 Stress Response Pathway screened against the NCATS CANVASS Library (AID 1347388). Further: potency means the concentration at half of the fitted maximal effect. The note with it: p53RE-bla HCT-116, beta-lactamase reporter, 16 h. The essentials: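 Beta-lactamase reporter driven by p53 response elements in HCT-116 cells, read as the 460 nm/530 nm emission ratio after CCF4 loading, following 16 h of exposure to an 11-point series. Cell viability was measured in the same wells by CellTiter-Glo luminescence.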

The nature of test [6]: qHTS assay for small molecule disruptors of mitochondrial membrane potential screened against the NCATS CANVASS Library (AID 1347389). Further: potency means the concentration at half of the fitted maximal effect; nearly all actives have a fitted effect of over 60% in size. To be noted: HepG2 mitochondrial membrane potential, m-MPI red/green ratio, 1.5 h. The gist of the method:
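Compounds tested in 11-point qHTS series on HepG2 cells for 1 hr; membrane-potential dye added for 30 min at 37C. Lower red-to-green ratio indicates loss of potential.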

The nature of test [7]: qHTS for activators of Nrf2/ARE signaling pathway screened against the NCATS CANVASS Library (AID 1347391). Further: nearly all actives have a fitted effect of over 60% in size. To be noted: ARE-bla HepG2, beta-lactamase reporter, 16 h; series mostly up to 46.1 µM. The essentials:
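Cells carrying an ARE-driven beta-lactamase reporter (HepG2 background) are dosed for 16 h, then stained with CCF4. Cell viability in the same wells is measured by CellTiter-Glo luminescence.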

Test [8] in a line: Vero-766 cells viability qHTS against the NCATS CANVASS Library: Counterscreen for Zika virus inhibition assay (AID 1347394). Further: potency means the concentration at half of the fitted maximal effect; nearly all actives have a fitted effect of over 60% in size. The note with it: Vero 766 viability, CellTiter-Glo luminescence, 72 h. The gist of the method:
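Vero 766 cells (1000/well), without Zika virus, were exposed to compounds for 72 h at 37C. Viability was measured by CellTiter Glo luminescence. Media-only wells served as 100% inhibition.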

A short description of test [9]: Redox Reaction Profiling qHTS: Assay Interference Panel against the NCATS CANVASS Library (AID 1347401). To be noted: resazurin-DTT redox cycling, fluorescence, 15 min; series mostly up to 57.1 µM. The gist of the method:
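Cell-free redox surrogate: 5 uM resazurin + 200 uM DTT, 50 mM HEPES pH 7.3/50 mM NaCl; cpds pinned, 11-pt qHTS; Ex525/Em598 read t0 and t=15 min, dark.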

Test [10] in a line: qHTS to identify inhibitors of the type 1 interferon - major histocompatibility complex class I in skeletal muscle: primary screen against the NCATS Pharmaceutical Collection (AID 1347407). To be noted: human skeletal muscle cells, IFN-b-induced MHC-I HiBiT luminescence, 24 h; series mostly up to 45.9 µM. The essentials: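 Immortalized human myoblasts (C25cl48) with HiBiT knocked into endogenous HLA-B*08:01 were stimulated with 4.0 ng/ml IFN-beta and treated with compounds ([…] top 46 uM) for 24 hrs at 37 C. HiBiT lytic luminescence read.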

In test [11] the target is Protein phosphatase 1D (Homo sapiens) (UniProt O15297). Description: RapidFire Mass Spectrometry qHTS Assay for Modulators of WT P53-Induced Phosphatase 1 (WIP1) (AID 1347424).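 Further: amount of dephosphorylated VEPPL-S-QETFS peptide product formed by WIP1; potency means the concentration at half of the fitted maximal effect.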 To be noted: WIP1 dephosphorylation of phosphopeptide, RapidFire MS; series mostly up to 63 µM. The essentials: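 10 nM WIP1 + cpd, 1 h RT; + 2 uM VEPPL-pS-QETFS, 5 min RT; stop 0.5% formic acid; labelled product standard 1 uM; RapidFire MS. Buffer 50 mM Tris pH 7.5, 30 mM MgCl2, 1 mM TCEP.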
Chain of Protein phosphatase 1D (Homo sapiens) (O15297 whole entry, looked up): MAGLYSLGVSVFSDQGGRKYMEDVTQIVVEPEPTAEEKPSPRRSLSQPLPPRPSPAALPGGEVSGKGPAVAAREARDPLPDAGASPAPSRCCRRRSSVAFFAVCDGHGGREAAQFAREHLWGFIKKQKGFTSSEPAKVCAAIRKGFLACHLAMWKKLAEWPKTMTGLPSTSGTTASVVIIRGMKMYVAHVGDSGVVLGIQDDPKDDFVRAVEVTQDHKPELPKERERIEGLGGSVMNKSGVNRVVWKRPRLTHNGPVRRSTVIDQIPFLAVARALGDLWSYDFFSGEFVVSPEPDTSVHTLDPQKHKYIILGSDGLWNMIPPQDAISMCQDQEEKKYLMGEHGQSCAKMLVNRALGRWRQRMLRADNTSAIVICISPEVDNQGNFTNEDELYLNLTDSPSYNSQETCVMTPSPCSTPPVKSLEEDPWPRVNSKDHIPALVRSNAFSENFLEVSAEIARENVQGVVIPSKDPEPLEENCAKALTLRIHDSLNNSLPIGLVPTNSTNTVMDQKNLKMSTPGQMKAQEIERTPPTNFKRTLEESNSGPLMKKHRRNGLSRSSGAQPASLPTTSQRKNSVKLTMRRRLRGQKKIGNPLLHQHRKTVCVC

A short description of test [12]: Primary qHTS for inhibitors of La Crosse Virus (LACV) - induced cell death in SH-SY5Y cells (AID 1508616).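 Further: top concentration of the series differs between compounds; higher means more rescue of cells from virus-induced death.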 To be noted: SH-SY5Y LACV cytopathicity rescue, ATP luminescence, 6 d; series mostly up to 4.29 µM. The gist of the method:
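Readout was luminescence from ATPLite 1step added after a 6-day LACV infection (0.01 MOI) of SH-SY5Y cells that had received pin-transferred compound 24 hr after seeding.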

Results filed as inconclusive are left out. Active and inactive are the calls of the source. The call rests on the fitted dose curve; in most records, active means well fitted curve in the direction sought with a large enough effect; inconclusive means small, poorly fitted or top-dose-only effect, or another doubt; inactive means no such curve, though single readings can be large; an effect the other way counts as inactive or inconclusive.

For the compound `CCNC(=O)C#Cc1ccc2c(C(=Nc3ccc(CN(C)C)cc3)c3ccccc3)c(O)[nH]c2c1`, in test [1], the Potency is 4.04 µM (active). In test [2], the Potency result was “inactive”.

`Cc1ccc(C(=O)Nc2ccc(CN3CCN(C)CC3)c(C(F)(F)F)c2)cc1C#Cc1cnc2[nH]ncc2c1`: the Potency in test [1] is 0.117 µM (active). For the same compound, the Potency result in [2] was “inactive”.

In the case of `CC(C)CC(=O)c1c(O)cc2c(c1O)C(CC(C)C)C1=C(O2)C(C)(C)C(=O)C(C)(C)C1=O` (stereo not drawn), the Potency in test [3] is 594 nM (active); in test [5], 20.9 µM (active); in [6], 3.31 µM (active); in test [8], 6.6 µM (active). The outcome in [4], in test [7] and in test [9] was inactive. For the same compound, in test [2], the Potency result was “inactive”.

On to `CCN(c1cc(-c2ccc(CN3CCOCC3)cc2)cc(C(=O)NCc2c(C)cc(C)[nH]c2=O)c1C)C1CCOCC1`, for which the Potency result in test [1] and in [2] was “inactive” in each case.

`O=C(c1c(F)ccc(NS(=O)(=O)N2CC[C@@H](F)C2)c1F)c1c[nH]c2ncc(-c3cnc(C4CC4)nc3)cc12`: the Potency entry in test [1] and in test [2] was “inactive” each time.

With `COc1cccc(OCCCN)c1-c1cc(Nc2cnc(C#N)cn2)n[nH]1`, in [1], the Potency was 6.58 µM (active). Moreover, the Potency result in test [2] is “inactive”.

Consider `Cc1cnc(-c2ccccc2C(C)C)nc1NCc1ccc(-n2ccnn2)cc1`, for which the Potency result in test [1] and in test [2] was “inactive” in each case.

For `Cc1cccc(CC(=O)N2CCc3c2ccc(-c2cn(C)c4ncnc(N)c24)c3F)n1`, the Potency entry in test [1] and in [2] was “inactive” in each case.

With `CC(C)(CNC(=O)c1cccc(-c2noc(C(F)(F)F)n2)c1)c1coc(-c2ccccc2)n1`, the Potency entry in test [1] and in [2] was “inactive” in each case.

With `CS(=O)(=O)c1ccc(Oc2cc(F)cc(C#N)c2)c2c1[C@H](O)C(F)(F)C2`, the Potency result in test [1] and in test [2] was “inactive” each time.

Regarding `Oc1cccc(-c2c3nc(c(-c4cccc(O)c4)c4ccc([nH]4)c(-c4cccc(O)c4)c4nc(c(-c5cccc(O)c5)c5ccc2[nH]5)CC4)C=C3)c1`, the compound was called inactive in [10] and in test [12]. The Potency in test [11] is 1.58 µM (active).

As to `FC(F)(F)c1ccc(CNc2ccc(Cc3c[nH]c4ncc(Cl)cc34)cn2)cn1`, the Potency result in test [1] and in test [2] was “inactive” in each case.

As for `O=C1NC(=O)C(c2cnc3ccccn23)=C1c1cn2c3c(cc(F)cc13)CN(C(=O)N1CCCCC1)CC2`, in test [1], the Potency is 18.6 µM (active).

Take `Nc1nccc(-c2c(-c3ccc(F)cc3)ncn2C2CCCCC2)n1`: the Potency result in test [1] and in test [2] was “inactive” each time.

As for `COc1cc(S(C)(=O)=O)ccc1Nc1nc2ccc(-c3ccc(NC(=O)[C@H](C)c4ccc(F)cc4)cc3)cn2n1`, the Potency result in test [1] and in test [2] was “inactive” each time.

For the compound `CCCCNc1ncc(-c2ccc(CN3CCOCC3)cn2)c(NC2CCC(O)CC2)n1` (stereo not drawn), the Potency result in test [1] and in [2] was “inactive” throughout.

(Values after PubChem BioAssay (NCATS).)
